Measured values taken from PubChem BioAssay.
The source made the active and inactive calls.

Assay: plasmodial surface anion channel blockers, osmotic lysis – cell-based, P. falciparum Indochina, OD700, 2 h, primary screen (AID 1155);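 further: lysis reports solute entry through the parasite surface anion channel PSAC; channel blockers reduce lysis of infected cells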
Settings: P. falciparum Indochina infected erythrocytes, higher = more signal, called active from +8 up or from −8 down

z-score, inactive:
CCN1C(=O)[C@H]2[C@H]3[C@H](O)[C@H](O)CC(=NOCC(C)C)[C@H]3CC[C@H]2C1=O -0.0288
COC(OC)[C@@H](C)[C@H](OC)[C@@H](C)[C@H](OC)c1ccccc1 -0.947
COC(=O)[C@H](C)NC(=O)CCC1CC(OC(=O)NCc2ccc3c(c2)OCO3)CC2(CCCC(COC(=O)NCc3ccccc3)O2)O1 (some centres not stated) 0.0056
CO[C@@H](C1CCCCC1)[C@@H](C)[C@H](OCc1cccc(Br)c1)[C@@H](C)CO 1.29
CC(C)CON=C1[C@H]2CCn3c(=O)n(C)c(=O)n3[C@H]2[C@H](O)[C@@H]2O[C@H]12 -0.165
C[C@]12CCC3c4ccc(OCC5CO5)cc4CCC3C1CC[C@@H]2O (some centres not stated) 7.31
CO[C@@H]1C=CCC(=O)N[C@@H](C)C(=O)OC[C@@H](OC)[C@H](C)C=CCC(=O)OC[C@H]1C 0.233
OC[C@H]1O[C@H](C#Cc2ccccc2)C=C[C@@H]1O 0.803
CC(C)[C@@H](OCc1ccccc1)[C@H](C)C=NO[C@H](C)c1cn([C@@H]2COC[C@H]2O)nn1 -0.119
CN1CCc2nc(-c3ccccc3)c(-c3ccccc3)cc2C1 -0.0787
O=C1[C@H]2[C@H]3[C@H](O)[C@H](O)CC(=NOC[C@@H](O)COCc4ccco4)[C@@H]3CC[C@H]2C(=O)N1Cc1ccc2c(c1)OCO2 4.77
CCOC(=O)[C@H](CC(C)C)NC(=O)CCC1CC(OC(=O)NCc2ccc3c(c2)OCO3)CC2(CCCC(COC(=O)NCCc3ccccc3OC)O2)O1 (some centres not stated) -0.213
C[C@@H]1CC[C@H]2C(=O)OC(CN3C(=O)c4ccccc4C3=O)CN2[C@H]1c1ccc(Br)cc1 (some centres not stated) 0.63
O=C1C=C[C@@H](O)[C@@H]2[C@@H]3C(=O)N(Cc4ccc5c(c4)OCO5)C(=O)[C@@H]3CC[C@@H]12 -0.0262
COC(=O)[C@H](C)NC(=O)CCC1CC(OC(=O)NCc2cccc3ccccc23)CC2(CCCC(COC(=O)NCCCN3CCCC3=O)O2)O1 (some centres not stated) 0.397
CO[C@@H]1COC(=O)[C@H](COCc2ccccc2)NC(=O)CC=C[C@@H](C)[C@H](OC)COC(=O)[C@@H](C)NC(=O)CC=C[C@H]1C -0.0696
CON=C(C)CCN1CCCCc2nc(C)c(C)cc21 -0.117
C#CCCCON=C1[C@H]2CCn3c(=O)n(Cc4cc5c(cc4Cl)OCO5)c(=O)n3[C@H]2[C@H](O)[C@@H]2O[C@H]12 0.581
C[C@H]1CC[C@H]2C(=O)N[C@H](Cc3ccccc3)C(=O)N2[C@@H]1c1ccccc1 0.405
CC(CCN1CCc2nc(-c3ccccc3)c(-c3ccccc3)cc2C1)=NO[C@H](C)c1cn([C@H](CO)Cc2ccccc2)nn1 0.147
C#CCCCON=C1C[C@@H](O)[C@@H](O)[C@@H]2[C@@H]3C(=O)N(C[C@@H]4CCCO4)C(=O)[C@@H]3CC[C@@H]12 0.284
CCOC(=O)[C@H](CC(C)C)NC(=O)CCC1CC(OC(=O)NCc2ccc3c(c2)OCO3)CC2(CCCC(COC(=O)NCCOC)O2)O1 (some centres not stated) 0.529
COc1ccc(OC[C@@H](CO)OC)cc1 -0.348
COC(=O)[C@@H]1CC[C@H](C)[C@@H](c2ccc(C)cc2)N1C(=O)c1ccc(C=NOC[C@@H](O)[C@H]2O[C@@H]3OC(C)(C)O[C@@H]3[C@H]2O)cc1 0.364
CC(=O)OC[C@H]1O[C@H](CC=NO[C@@H](C)c2cn([C@H](CO)Cc3ccccc3)nn2)C=C[C@@H]1OC(C)=O -0.429
COC(=O)[C@H](C)NC(=O)CCC1CC(OC(=O)NCc2ccc3c(c2)OCO3)CC2(CCCC(COC(=O)NCCC(C)C)O2)O1 (some centres not stated) 4.71

Assay: changes in parasitized red cell lysis, either direction – P. falciparum Indochina, OD700, 3 h, PSAC antagonist project, primary screen (AID 1156)
Settings: P. falciparum-infected erythrocytes, osmotic lysis, higher = more signal, called active from +8 up or from −8 down

z-score, inactive:
CCOC(=O)CCN1C(=O)[C@H]2[C@H]3[C@H](O)[C@H](O)CC(=NOCC=C(C)CCC=C(C)C)[C@H]3CC[C@H]2C1=O 1.25
CCOC(=O)[C@H](Cc1ccccc1)NC(=O)CCC1CC(OC(=O)NCc2cccc3ccccc23)CC2(CCCC(COC(=O)NCCOc3ccccc3)O2)O1 (some centres not stated) 0.48
CCOC(=O)[C@H](CC(C)C)NC(=O)CCC1CC(OC(=O)NCCc2ccc(F)cc2)CC2(CCCC(COC(=O)NCCCN3CCCC3=O)O2)O1 (some centres not stated) -0.172
CC(=O)OC[C@H]1O[C@H](CC=NOC(C)CN2CCCCc3nc(C)c(C)cc32)C=C[C@@H]1OC(C)=O (some centres not stated) 0.417
C#CCCCON=C1[C@H]2CCn3c(=O)n([C@@H](CC)c4ccccc4)c(=O)n3[C@H]2[C@H](O)[C@@H]2O[C@H]12 0.461
CO[C@H]1C[C@@H]2C[C@H](O)CC(CC(=O)O[C@@H](C=CCC(C)C)C[C@@H]3CC[C@H](C)[C@@H](C1)O3)O2 0.773
C=CC[C@@H]1C=C[C@H](ON=C[C@@H](NS(=O)(=O)c2ccc(C)cc2)[C@H](C)C=CCC(=O)OC)[C@@H](CO)O1 0.0436
CO[C@H]1COC(=O)CCC[C@H](C)[C@@H](OC)COC(=O)CC=C[C@@H]1C -0.315
O=C(NN=C1C[C@@H](O)[C@@H](O)[C@@H]2[C@@H]3C(=O)N(Cc4ccccc4)C(=O)[C@@H]3CC[C@H]12)OCc1ccccc1 -0.999
CCOC(=O)[C@H](CC(C)C)NC(=O)CCC1CC(OC(=O)NCCc2ccc(F)cc2)CC2(CCCC(COC(=O)NCc3cccc4ccccc34)O2)O1 (some centres not stated) -1.34
CCN1C(=O)[C@H]2[C@H]3[C@H](O)[C@H](O)CC(=NOCC(C)C)[C@H]3CC[C@H]2C1=O -0.369
COC(OC)[C@@H](C)[C@H](OC)[C@@H](C)[C@H](OC)c1ccccc1 -0.75
COC(=O)[C@H](C)NC(=O)CCC1CC(OC(=O)NCc2ccc3c(c2)OCO3)CC2(CCCC(COC(=O)NCc3ccccc3)O2)O1 (some centres not stated) 0.049
CO[C@@H](C1CCCCC1)[C@@H](C)[C@H](OCc1cccc(Br)c1)[C@@H](C)CO -1.8
CC(C)CON=C1[C@H]2CCn3c(=O)n(C)c(=O)n3[C@H]2[C@H](O)[C@@H]2O[C@H]12 -0.607
C[C@]12CCC3c4ccc(OCC5CO5)cc4CCC3C1CC[C@@H]2O (some centres not stated) 0.269
CO[C@@H]1C=CCC(=O)N[C@@H](C)C(=O)OC[C@@H](OC)[C@H](C)C=CCC(=O)OC[C@H]1C 0.442
OC[C@H]1O[C@H](C#Cc2ccccc2)C=C[C@@H]1O 0.802
CC(C)[C@@H](OCc1ccccc1)[C@H](C)C=NO[C@H](C)c1cn([C@@H]2COC[C@H]2O)nn1 -0.541
CN1CCc2nc(-c3ccccc3)c(-c3ccccc3)cc2C1 0.406
O=C1[C@H]2[C@H]3[C@H](O)[C@H](O)CC(=NOC[C@@H](O)COCc4ccco4)[C@@H]3CC[C@H]2C(=O)N1Cc1ccc2c(c1)OCO2 0.826
CCOC(=O)[C@H](CC(C)C)NC(=O)CCC1CC(OC(=O)NCc2ccc3c(c2)OCO3)CC2(CCCC(COC(=O)NCCc3ccccc3OC)O2)O1 (some centres not stated) -1.01
C[C@@H]1CC[C@H]2C(=O)OC(CN3C(=O)c4ccccc4C3=O)CN2[C@H]1c1ccc(Br)cc1 (some centres not stated) -0.694
O=C1C=C[C@@H](O)[C@@H]2[C@@H]3C(=O)N(Cc4ccc5c(c4)OCO5)C(=O)[C@@H]3CC[C@@H]12 -0.556
COC(=O)[C@H](C)NC(=O)CCC1CC(OC(=O)NCc2cccc3ccccc23)CC2(CCCC(COC(=O)NCCCN3CCCC3=O)O2)O1 (some centres not stated) 0.0085
CO[C@@H]1COC(=O)[C@H](COCc2ccccc2)NC(=O)CC=C[C@@H](C)[C@H](OC)COC(=O)[C@@H](C)NC(=O)CC=C[C@H]1C 0.386
CON=C(C)CCN1CCCCc2nc(C)c(C)cc21 -0.374
C#CCCCON=C1[C@H]2CCn3c(=O)n(Cc4cc5c(cc4Cl)OCO5)c(=O)n3[C@H]2[C@H](O)[C@@H]2O[C@H]12 0.579
C[C@H]1CC[C@H]2C(=O)N[C@H](Cc3ccccc3)C(=O)N2[C@@H]1c1ccccc1 -0.304
CC(CCN1CCc2nc(-c3ccccc3)c(-c3ccccc3)cc2C1)=NO[C@H](C)c1cn([C@H](CO)Cc2ccccc2)nn1 1.16
C#CCCCON=C1C[C@@H](O)[C@@H](O)[C@@H]2[C@@H]3C(=O)N(C[C@@H]4CCCO4)C(=O)[C@@H]3CC[C@@H]12 -1.08
CCOC(=O)[C@H](CC(C)C)NC(=O)CCC1CC(OC(=O)NCc2ccc3c(c2)OCO3)CC2(CCCC(COC(=O)NCCOC)O2)O1 (some centres not stated) -0.535
COc1ccc(OC[C@@H](CO)OC)cc1 -0.566
COC(=O)[C@@H]1CC[C@H](C)[C@@H](c2ccc(C)cc2)N1C(=O)c1ccc(C=NOC[C@@H](O)[C@H]2O[C@@H]3OC(C)(C)O[C@@H]3[C@H]2O)cc1 0.107
CC(=O)OC[C@H]1O[C@H](CC=NO[C@@H](C)c2cn([C@H](CO)Cc3ccccc3)nn2)C=C[C@@H]1OC(C)=O 0.656
COC(=O)[C@H](C)NC(=O)CCC1CC(OC(=O)NCc2ccc3c(c2)OCO3)CC2(CCCC(COC(=O)NCCC(C)C)O2)O1 (some centres not stated) 0.3
